Assay results published in PubChem BioAssay (NCATS).
Records with an inconclusive call do not appear. The source made the active and inactive calls. Calls come from the whole dose curve; as a rule, active = well fitted inhibition curve with a large enough effect; inconclusive = small, poorly fitted or top-dose-only effect; inactive = flat fitted curve, though single readings scatter.

These compounds were tested on Zika virus NS2B-NS3 protease (assay: Primary screen GU AMC qHTS for Zika virus inhibitors (AID 1347154; note: nearly all actives have a fitted effect of over 70% in size;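 for activity change, negative = inhibition: 0% = no-inhibitor control and -100% = no-enzyme control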)). Conditions: Zika NS2B-NS3 unlinked protease, AMC fluorogenic substrate; series mostly up to 54.1 µM; activity change, negative = inhibition: at the top concentration.
Procedure, shortened: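 Fluorogenic AMC-substrate cleavage by noncovalent NS2B-NS3 protease complex (25 nM, pH 8.0 Tris buffer with Tween 20) followed for 15 minutes at room temperature (~20% conversion). Percent inhibition from ex340/em450 signal change, fitted by 4-parameter Hill equation.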
Potency is the fitted concentration of half-maximal effect.

Structure (SMILES)	activity change, negative = inhibition	Potency
Clc1cccc(-n2nnnc2NCc2ccccc2Oc2ccccn2)c1Cl	9.78% (inactive)	
COc1cc(C(C)C)c2c(c1)S(=O)(=O)N(COc1cc(=O)n3cccc(OCCN4CCCCC4)c3n1)C2=O		inactive
CC(=O)c1c(C)c2cnc(Nc3ccc(N4CCNCC4)cn3)nc2n(C2CCCC2)c1=O	-0.331% (inactive)	
COc1c(N2C[C@@H]3CCCN[C@H]3C2)c(F)cc2c(=O)c(C(=O)O)cn(C3CC3)c12		30.4 µM (active)
C=CC(=O)Nc1cc2c(Nc3ccc(F)c(Cl)c3)ncnc2cc1OCCCN1CCOCC1	-8.97% (inactive)	
CS(=O)(=O)c1ccc(-c2cnc(N)c(C(=O)Nc3ccccc3)n2)cc1	762% (inactive)	
c1cc(-c2cnn3cc(-c4ccc(OCCN5CCCCC5)cc4)cnc23)ccn1	-21.5% (inactive)	
Nc1nc(Nc2ccc(S(N)(=O)=O)cc2)nn1C(=O)c1c(F)cccc1F	-14.6% (inactive)	
COc1cc2ncn(-c3cc(OCc4ccccc4C(F)(F)F)c(C(N)=O)s3)c2cc1OC	-5.08% (inactive)	
CC(C)Nc1cc(C(F)(F)F)cc2nc(NC(=O)c3cccnc3)nn12	3.95% (inactive)	
COc1ccc(C(=O)CC2(O)C(=O)Nc3c(Cl)ccc(Cl)c32)cc1 (stereo not given)	5.84% (inactive)	
Cc1ccc(CN2CCNCC2)cc1NC(=O)CNc1ccc(F)c(F)c1	18.1% (inactive)	
c1nc2nc(Nc3ccc(N4CCOCC4)cc3)nc(NC3CCCCC3)c2[nH]1	-11.2% (inactive)	
O=C1CCC[C@@H]2[C@H]3CCC[N+]4([O-])CCC[C@@H](CN12)[C@@H]34 (stereo not given in full)	-2.54% (inactive)	
CN(C)CC=CC(=O)Nc1cc2c(Nc3ccc(F)c(Cl)c3)ncnc2cc1O[C@H]1CCOC1	5.38% (inactive)	
